Unmarked numbers belong to inactive results. Results filed as inconclusive are left out. Calls of active or inactive are those of the source. Unless noted, the call rests on the fitted dose curve.

Experiment [1] is described as follows: Nuclear factor erythroid 2-related factor 2/antioxidant responsive element (Nrf2/ARE) small molecule agonists: qHTS cell viability counter screen in human keratinocytes (AID 1919968; active means well fitted curve in the direction sought with a large enough effect in the repeat runs; an effect the other way counts as inactive or inconclusive; further: nearly all actives have a fitted effect of over 55% in size; further: potency means the concentration at half of the fitted maximal effect). In outline: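 In human HaCaT keratinocytes stably expressing an ARE-driven luciferase, compound exposure lasted 23 h at 37 C under 5% CO2. Viable cells are quantified with a protease-based fluorogenic reagent (CellTiter-Fluor) read 1 h after addition.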

Experiment [2] in a line: Nuclear factor erythroid 2-related factor 2/antioxidant responsive element (Nrf2/ARE) small molecule agonists: luciferase reporter gene qHTS assay in human keratinocytes (AID 1919969). Further: nearly all actives have a fitted effect of over 35% in size. Further: potency means the concentration at half of the fitted maximal effect.
For experiment [3], the target named is Gonadotropin-releasing hormone receptor (Homo sapiens) (UniProt P30968). The experiment can be described thus: Human gonadotropin-releasing hormone receptor (GnRHR) small molecule agonists, calcium flux assay in GnRHR-HEK293 cells (AID 1920063). Further: nearly all actives have a fitted effect of over 35% in size. An outline of the steps:
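Intracellular calcium rise is the read-out: engineered human GnRHR HEK293 cells, dye-loaded, are exposed to DMSO-dissolved compounds and fluorescence at Ex/Em 480/540 is tracked for 3 min.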
(In general: Calcium assays in cells follow changes in intracellular calcium, usually with a dye or a luminescent sensor.)

For experiment [4], the target named is KiSS-1 receptor (Homo sapiens) (UniProt Q969F8). Briefly: Human kisspeptin (KISS1R) small molecule agonists, calcium flux assay in KISS1R-HEK293 cells (AID 1920064; active means well fitted curve in the direction sought with a large enough effect in the repeat runs; an effect the other way counts as inactive or inconclusive). In outline: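 Concentration-response testing used 15 concentrations in triplicate on human KISS1R-expressing HEK293 cells. Calcium-dependent fluorescence (Ex/Em 480/540) was followed kinetically for 3 min after compound transfer.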

The nature of experiment [5]: G protein-coupled receptor (GPCR) small molecule agonists, calcium flux assay: HEK293 wild type cell line counter screen (AID 1920065). In outline:
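Fluorescence intensity signals activation. After overnight (18 h) culture and a 1 h calcium dye load at 37 C, compounds are added by pin tool and the plate read at 480/540 nm for 3 min in 1 s steps.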

Experiment [6] in a line: p53 small molecule agonists, cell-based qHTS assay with human liver microsomes (AID 1963577).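 Further: p53 response element beta-lactamase reporter cells with liver microsomes plus NADPH.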 An outline of the steps:
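HLM-supplemented p53RE-bla reporter assay: 16 h compound exposure at 37 C, microsomes and NADPH each 0.5 mg/mL final, read by fluorescence intensity.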
Background: qHTS replaces the single test concentration by a dilution series.

Experiment [7] in a line: p53 small molecule agonists, cell-based qHTS assay with rat liver microsomes (AID 1963578). An outline of the steps: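 Quantitative HTS of the Tox21 10K library: p53RE-bla cells, rat liver microsomes plus NADPH at 0.5 mg/mL final each, 16 h at 37 C, beta-lactamase fluorescence detection.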
Experiment [8] can be described thus: p53 small molecule agonists, cell-based qHTS assay with human liver microsomes: qHTS cell viability counter screen (AID 1963579). Further: nearly all actives have a fitted effect of over 45% in size. Further: potency means the concentration at half of the fitted maximal effect. An outline of the steps:
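Viability of p53RE-bla cells is measured as CellTiter-Glo luminescence following a 16 h, 37 C incubation with compound, liver microsomes from human donors and NADPH.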

The nature of experiment [9]: p53 small molecule agonists, cell-based qHTS assay with rat liver microsomes: qHTS cell viability counter screen (AID 1963580). Further: nearly all actives have a fitted effect of over 45% in size. Further: potency means the concentration at half of the fitted maximal effect. An outline of the steps: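 After the beta-lactamase ratio was read, CellTiter-Glo was added to the same wells and luminescence measured at 30 min; cells had been treated 16 h at 37 C with compounds, rat liver microsomes and NADPH (0.5 mg/mL final each).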

Experiment [10] concerns the target 5-hydroxytryptamine receptor 2A (Homo sapiens) (UniProt P28223). The experiment can be described thus: 5-hydroxytryptamine receptor 2A (HTR2A) small molecule antagonists, cell-based qHTS assay (AID 1963586). Further: nearly all actives have a fitted effect of over 45% in size. In outline:
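CHO cells stably expressing human HTR2A were plated for 18 h at 37 C, then loaded with calcium dye for 1 h. Compounds were preincubated 5 min at room temperature before DOI (4 nM solution) was added. Kinetic fluorescence was read for 3 min.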

The target is the same in experiment [11]. The experiment can be described thus: 5-hydroxytryptamine receptor 2A (HTR2A) small molecule agonists, cell-based qHTS assay (AID 1963587). Further: nearly all actives have a fitted effect of over 30% in size. An outline of the steps: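 CHO cells stably expressing human HTR2A, plated 18 h, loaded with calcium dye 1 h at 37 C. Agonist mode: compounds added and intracellular calcium fluorescence recorded kinetically for 2 min at 1 sec intervals.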

For experiment [12], the target named is Muscarinic acetylcholine receptor M1 (Homo sapiens) (UniProt P11229). The experiment can be described thus: Cholinergic receptor muscarinic 1 (CHRM1) small molecule antagonists, cell-based qHTS assay (AID 1963588). Further: nearly all actives have a fitted effect of over 40% in size. In outline:
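Compounds were tested at 15 concentrations in three independent runs. Dye-loaded CHRM1-CHO cells were exposed 5 min at room temperature before stimulation by acetylcholine added at 50nM. Intracellular calcium was read kinetically on FDSS for 3 min.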

Experiment [13] has the same target. The experiment can be described thus: Cholinergic receptor muscarinic 1 (CHRM1) small molecule agonists, cell-based qHTS assay (AID 1963589). Further: nearly all actives have a fitted effect of over 35% in size. In outline:
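Fluorescent calcium dye reports M1 activation in stably transfected CHO cells. Compounds, 15 concentrations, added after 1 h dye loading at 37 C; kinetic reading at 1 sec intervals.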

A short description of experiment [14]: cAMP Responsive Elements (CRE) small molecule antagonists, cell-based qHTS assay (AID 1963591; active means well fitted inhibition curve with a large enough effect in the signal ratio in the repeat runs, not every such curve was filed as active; the % refers to the signal ratio). An outline of the steps: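 Stimulation used NKH477 at a final 0.25 uM for 3 h in compound-treated CRE-bla HEK293T cells, seeded 18 h beforehand. Reporter activity was measured with LiveBLAzer B/G FRET substrate after 2 h at room temperature.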
Experiment [15] has as its target Beta-2 adrenergic receptor (Homo sapiens) (UniProt P07550). The experiment can be described thus: Adrenergic beta2 receptor (ADRB2) small molecule antagonists, cell-based qHTS assay (AID 1963592). Further: series mostly up to about 92 µM; nearly all actives have a fitted effect of over 50% in size. In outline: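 Assay format: CHO-ADRB2 cells, 18-20hr seeding at 37C/5% CO2, then compound plus 1nM isoproterenol agonist mix for 0.5hr RT. Homogeneous time-resolved fluorescence cAMP detection after 1hr, expressed as 665/615 nm ratio.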

In experiment [16] the target is D(2) dopamine receptor (Homo sapiens) (UniProt P14416). Briefly: Dopamine D2 receptor (DRD2) small molecule agonists, cell-based qHTS assay (AID 1963594). Further: nearly all actives have a fitted effect of over 35% in size. In outline:
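HEK293 cells stably expressing human DRD2, pre-treated with PDE inhibitor Ro20-1724 (0.1 mM final) and compound 10 min at room temperature, then stimulated with NKH477 (200nM […]) for 30 min. cAMP read by HTRF (665/620 nm).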

Experiment [17] has the same target. The experiment can be described thus: Dopamine D2 receptor (DRD2) small molecule antagonists, cell-based qHTS assay (AID 1963595; active means well fitted inhibition curve with a large enough effect in the signal ratio in the repeat runs, with a control signal flat; the % refers to the signal ratio; further: potency means the concentration at half of the fitted maximal effect). An outline of the steps: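 HEK293 cells stably expressing DRD2, preincubated with 0.1 mM Ro20-1724 and compounds 10 min, were stimulated with 200 nM NKH477 plus 12 nM quinpirole for 30 min at room temperature; cAMP measured by HTRF (665/620 nm).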

Experiment [18] is described as follows: p53 small molecule agonists, cell-based qHTS assay (AID 1963582; active means well fitted activation curve with a large enough effect in the signal ratio in the repeat runs, not every such curve was filed as active; the % refers to the signal ratio; further: potency means the concentration at half of the fitted maximal effect). An outline of the steps:
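After plating, p53RE-bla cells sat 5 h in the incubator; compounds or DMSO vehicle were pinned in; a 16 h incubation at 37 C followed; FRET substrate was added and, 2 h later at RT, fluorescence was measured.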

Experiment [19] can be described thus: cAMP Responsive Elements (CRE) small molecule agonists, cell-based qHTS assay (AID 1963590). In outline: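 Compound exposure lasted 3 h at 37 C/5% CO2 in CRE-bla HEK 293T cells grown in assay medium with 10% dialyzed FBS and 25 mM HEPES. Reporter signal came from LiveBLAzer B/G FRET substrate, 2 h, room temperature.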
Experiment [20] can be described thus: p53 small molecule agonists, cell-based qHTS assay: qHTS cell viability counter screen (AID 1963581). Further: nearly all actives have a fitted effect of over 45% in size. An outline of the steps:
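Luminescence from CellTiter-Glo, reflecting ATP content, serves as the cytotoxicity measure; it is taken after the 2 h reporter substrate step in HCT-116 p53RE-bla cells dosed for 16 h at 37 C.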

D(2) dopamine receptor (Homo sapiens), sequence (P14416 whole entry, looked up): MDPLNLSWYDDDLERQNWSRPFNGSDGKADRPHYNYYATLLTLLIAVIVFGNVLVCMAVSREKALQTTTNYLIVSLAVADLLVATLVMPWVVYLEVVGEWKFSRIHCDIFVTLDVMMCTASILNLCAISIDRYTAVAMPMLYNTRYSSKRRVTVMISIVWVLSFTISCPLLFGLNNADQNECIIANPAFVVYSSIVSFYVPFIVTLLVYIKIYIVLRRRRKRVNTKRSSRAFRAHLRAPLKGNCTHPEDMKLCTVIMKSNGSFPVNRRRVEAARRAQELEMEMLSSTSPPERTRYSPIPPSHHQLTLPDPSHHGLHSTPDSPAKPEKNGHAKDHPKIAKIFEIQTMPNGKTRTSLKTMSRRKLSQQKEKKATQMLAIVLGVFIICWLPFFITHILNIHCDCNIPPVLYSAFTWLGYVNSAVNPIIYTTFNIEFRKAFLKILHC
Gonadotropin-releasing hormone receptor (Homo sapiens), sequence (P30968 whole entry, looked up): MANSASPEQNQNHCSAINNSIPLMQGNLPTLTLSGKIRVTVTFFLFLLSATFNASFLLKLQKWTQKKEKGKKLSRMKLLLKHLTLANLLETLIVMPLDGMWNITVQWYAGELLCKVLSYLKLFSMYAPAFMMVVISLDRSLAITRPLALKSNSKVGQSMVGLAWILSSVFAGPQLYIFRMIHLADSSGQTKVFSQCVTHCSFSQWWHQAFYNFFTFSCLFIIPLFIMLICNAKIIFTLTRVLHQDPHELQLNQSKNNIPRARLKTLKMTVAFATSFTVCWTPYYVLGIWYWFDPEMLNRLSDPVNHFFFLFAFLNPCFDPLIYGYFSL
Beta-2 adrenergic receptor (Homo sapiens), sequence (P07550 whole entry, looked up): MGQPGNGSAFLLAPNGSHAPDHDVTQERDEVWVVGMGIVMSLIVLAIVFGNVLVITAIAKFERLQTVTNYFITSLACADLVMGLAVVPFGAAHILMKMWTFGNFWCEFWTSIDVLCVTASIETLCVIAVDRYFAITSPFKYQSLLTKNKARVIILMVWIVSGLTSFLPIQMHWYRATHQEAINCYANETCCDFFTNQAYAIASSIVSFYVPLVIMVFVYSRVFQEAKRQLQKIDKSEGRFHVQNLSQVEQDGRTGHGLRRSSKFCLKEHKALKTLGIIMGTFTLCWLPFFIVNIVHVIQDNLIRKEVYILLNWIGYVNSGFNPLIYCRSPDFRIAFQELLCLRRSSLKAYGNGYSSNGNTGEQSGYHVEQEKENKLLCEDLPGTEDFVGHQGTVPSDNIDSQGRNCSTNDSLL
Muscarinic acetylcholine receptor M1 (Homo sapiens), sequence (P11229 whole entry, looked up): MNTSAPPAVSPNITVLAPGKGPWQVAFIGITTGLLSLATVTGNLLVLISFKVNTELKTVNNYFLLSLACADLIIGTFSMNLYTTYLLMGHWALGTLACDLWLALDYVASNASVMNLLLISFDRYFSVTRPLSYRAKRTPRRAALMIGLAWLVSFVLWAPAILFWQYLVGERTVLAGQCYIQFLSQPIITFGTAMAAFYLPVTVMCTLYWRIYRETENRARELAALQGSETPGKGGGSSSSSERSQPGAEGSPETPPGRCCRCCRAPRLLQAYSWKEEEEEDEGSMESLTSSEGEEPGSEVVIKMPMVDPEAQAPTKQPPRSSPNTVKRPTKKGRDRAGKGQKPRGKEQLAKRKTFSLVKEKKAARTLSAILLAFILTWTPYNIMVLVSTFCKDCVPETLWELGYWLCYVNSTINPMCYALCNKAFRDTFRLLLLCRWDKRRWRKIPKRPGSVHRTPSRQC
KiSS-1 receptor (Homo sapiens), sequence (Q969F8 whole entry, looked up): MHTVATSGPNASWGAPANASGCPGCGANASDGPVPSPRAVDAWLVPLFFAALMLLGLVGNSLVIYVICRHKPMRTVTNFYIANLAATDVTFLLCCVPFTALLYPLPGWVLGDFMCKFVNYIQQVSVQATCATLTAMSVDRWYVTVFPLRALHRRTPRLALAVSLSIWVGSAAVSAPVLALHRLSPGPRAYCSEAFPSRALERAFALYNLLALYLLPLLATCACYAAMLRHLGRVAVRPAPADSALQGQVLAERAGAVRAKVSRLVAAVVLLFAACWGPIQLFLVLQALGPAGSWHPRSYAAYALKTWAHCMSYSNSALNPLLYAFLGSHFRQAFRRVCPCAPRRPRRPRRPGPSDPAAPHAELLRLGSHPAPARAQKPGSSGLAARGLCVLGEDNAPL
5-hydroxytryptamine receptor 2A (Homo sapiens), sequence (P28223 whole entry, looked up): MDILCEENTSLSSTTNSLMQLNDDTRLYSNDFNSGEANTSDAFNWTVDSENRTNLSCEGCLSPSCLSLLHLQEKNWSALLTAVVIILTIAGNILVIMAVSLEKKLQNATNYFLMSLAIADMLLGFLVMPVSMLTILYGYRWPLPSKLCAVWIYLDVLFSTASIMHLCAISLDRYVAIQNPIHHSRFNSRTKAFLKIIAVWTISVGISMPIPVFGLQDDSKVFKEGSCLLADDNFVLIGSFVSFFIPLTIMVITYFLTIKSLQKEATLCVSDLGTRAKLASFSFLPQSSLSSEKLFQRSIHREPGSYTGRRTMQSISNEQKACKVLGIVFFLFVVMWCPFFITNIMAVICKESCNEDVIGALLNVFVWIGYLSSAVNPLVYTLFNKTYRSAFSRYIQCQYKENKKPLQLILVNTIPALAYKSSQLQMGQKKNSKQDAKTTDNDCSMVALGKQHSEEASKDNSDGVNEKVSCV

As to `O=C(O)c1cc(O)c2ccccc2c1O`, the Potency in experiment [1] was 6.11 µM (active); in experiment [2] it was 1.72 µM (active); in experiment [8], 8.14 µM (active). Further, the Potency entry in [3], in experiment [6], in [7], in experiment [9], in experiment [10] and in [11] was “inactive” in each case. The Potency entry in [12], in [13], in experiment [14], in [15] and in [16] was “inactive” throughout. The result in experiment [4] and in experiment [5] was inactive.
Take `CCCCCN(CCCCC)C(=O)C(CCC(=O)O)NC(=O)c1ccc(Cl)c(Cl)c1` (stereo not given): the Potency entry in experiment [1], in experiment [2], in [3], in experiment [6], in experiment [7] and in experiment [8] was “inactive” throughout. In addition, the Potency result in [9], in experiment [10], in [11], in experiment [12], in [13] and in [14] was “inactive” in each case. Moreover, the Potency entry in [15], in [16] and in experiment [17] was “inactive” in each case. Further, the outcome in [4] and in experiment [5] was inactive.
Turning to `Nc1ccn([C@@H]2O[C@H](CO)[C@@H](O)C2(F)F)c(=O)n1`, the Potency entry in [1], in experiment [2], in [3], in experiment [6], in experiment [7] and in experiment [8] was “inactive” each time. Moreover, the Potency result in experiment [9], in experiment [19], in experiment [14] and in [17] was “inactive” each time. In addition, the outcome in experiment [4] and in experiment [5] was inactive. In addition, the Potency in experiment [18] is 0.199 µM (active).
In the case of `C=CC(=O)OCC(CO)(COCC(COC(=O)C=C)(COC(=O)C=C)COC(=O)C=C)COC(=O)C=C`, the Potency was 4.28 µM (active) in [1]; 2.4 µM (active) in [2]; 3.2 µM (active) in [8]; 35.9 µM (active) in experiment [9]; 27 µM (active) in experiment [17]. For the same compound, the Potency result in [3], in experiment [6], in experiment [7], in experiment [10], in experiment [11] and in experiment [12] was “inactive” each time. For the same compound, the Potency entry in experiment [13] and in [16] was “inactive” each time. Further, the outcome in experiment [4] and in [5] was inactive.
With `CCCCCCCC(=O)Oc1c(Br)cc(C#N)cc1Br`, the Potency result in experiment [1], in experiment [2], in experiment [3], in experiment [6], in experiment [7] and in experiment [8] was “inactive” each time. Further, the Potency entry in experiment [9], in [10], in experiment [11], in experiment [13], in experiment [15] and in experiment [17] was “inactive” each time. Besides, the result in [4] and in [5] was inactive.
Turning to `CCCCCCCCCCCCCCNCCO`, the Potency in experiment [1] is 26.6 µM (active); in experiment [2], 13.3 µM (active). Also, the Potency result in [3], in [6], in [7], in experiment [8], in experiment [9] and in experiment [18] was “inactive” throughout. The Potency entry in [12], in experiment [13], in [19], in experiment [14], in experiment [15] and in experiment [17] was “inactive” in each case. In addition, the result in experiment [4] and in [5] was inactive.
Take `CCCCOCCOC(=O)c1cccnc1`: the Potency result in experiment [1], in experiment [2], in [3], in [6], in experiment [7] and in experiment [8] was “inactive” in each case. Further, the Potency result in experiment [20], in experiment [18], in experiment [10], in experiment [11], in experiment [12] and in [13] was “inactive” throughout. The Potency result in experiment [19], in experiment [14], in [15] and in experiment [16] was “inactive” each time. Besides, the outcome in experiment [4] and in experiment [5] was inactive.
`CCCCCCCCSCc1cc(C)c(O)c(CSCCCCCCCC)c1`: the Potency entry in experiment [1], in [3], in [6], in experiment [7], in [8] and in [9] was “inactive” in each case. For the same compound, the Potency entry in experiment [10], in experiment [11], in [12], in experiment [14], in experiment [15] and in [16] was “inactive” throughout. In [17], the Potency result is “inactive”. Further, the Potency in experiment [2] is 61.1 µM (active). The outcome in [4] and in [5] was inactive.

Source of the values: PubChem BioAssay (Tox21).
